# From PubChem
# EPAC1 ag: qHTS for Agonist of cAMP-regulated guanine nucleotide exchange factor 3 (EPAC1): primary screen. Rap guanine nucleotide exchange factor 3 (Homo sapiens), O95398. EPAC1 agonist qHTS, biochemical assay; response scale: 100% = response to 6.5 mM cAMP. Potency, µM (series often up to 154 µM), hits mostly activators. hit rate 0.073% among 360,000. AID 720707, 2013; further: nearly all actives have a fitted effect of over 60% in size
#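 Compounds were pinned as a concentration titration into mixtures of EPAC1 (100 nM), BODIPY-GDP-loaded Rap1B (250 nM) and GDP (50 uM). After 5 min at room temperature, fluorescence was followed for 30 min; activity was scaled to 6.5 mM cAMP.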
# EPAC2 ag: qHTS for Agonist of cAMP-regulated guanine nucleotide exchange factor 4 (EPAC2): primary screen; Rap guanine nucleotide exchange factor 4 (Homo sapiens), Q8WZA2; EPAC2 activation, biochemical qHTS; response scale: 100% = 6.5 mM cAMP response; Potency, µM (doses to about 154 µM), usual class: activators; hit rate 0.079% among 360,000; further: nearly all actives have a fitted effect of over 50% in size
#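 Setup: EPAC2 100 nM, labeled Rap1B complex 250 nM, free GDP 50 uM. Compound titrations pinned in, brief spin, 5 min room temperature incubation. Kinetic fluorescence read over 30 min, normalized to 6.5 mM cAMP.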
# 12-LOX inh: Primary qHTS assay for inhibitors of human arachidonate 12S-lipoxygenase (ALOX12): Round 2; Polyunsaturated fatty acid lipoxygenase ALOX12 (Homo sapiens), P18054; purified 12hLO, xylenol orange hydroperoxide absorbance; Potency, µM (highest dose often 108 µM), hits mostly inhibitors; hit rate 1.1% among 580,000; AID 1671190, 2021
# Target sequence (P18054 whole entry, looked up): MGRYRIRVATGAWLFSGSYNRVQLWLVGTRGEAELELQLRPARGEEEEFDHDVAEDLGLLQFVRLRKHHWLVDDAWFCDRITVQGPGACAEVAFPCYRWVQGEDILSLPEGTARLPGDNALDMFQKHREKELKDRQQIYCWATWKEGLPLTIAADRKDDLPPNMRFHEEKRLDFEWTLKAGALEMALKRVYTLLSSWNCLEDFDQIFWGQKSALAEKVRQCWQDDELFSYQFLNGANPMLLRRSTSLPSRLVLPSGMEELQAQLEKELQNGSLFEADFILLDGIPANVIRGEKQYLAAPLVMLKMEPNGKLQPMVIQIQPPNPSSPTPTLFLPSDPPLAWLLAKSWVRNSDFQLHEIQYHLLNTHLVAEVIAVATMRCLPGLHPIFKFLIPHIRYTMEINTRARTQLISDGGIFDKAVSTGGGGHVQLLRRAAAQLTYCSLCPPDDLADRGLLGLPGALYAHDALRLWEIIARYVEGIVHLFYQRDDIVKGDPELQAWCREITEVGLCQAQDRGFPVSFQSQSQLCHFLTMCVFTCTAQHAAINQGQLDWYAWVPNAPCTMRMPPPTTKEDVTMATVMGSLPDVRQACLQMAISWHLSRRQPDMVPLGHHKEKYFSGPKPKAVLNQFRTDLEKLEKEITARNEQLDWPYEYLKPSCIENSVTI
#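 Hydroperoxide product was detected by ferrous iron/xylenol orange as the 573 to 405 nm absorbance ratio. Arachidonic acid at 40 uM (final) was turned over for 30 min at room temperature by 150 nM human 12hLO, pH 7.0 Hepes buffer, after 15 min compound preincubation.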
# EPAC2 antag: qHTS for Antagonist of cAMP-regulated guanine nucleotide exchange factor 2 (EPAC2): primary screen | Rap guanine nucleotide exchange factor 4 (Homo sapiens), Q8WZA2 | EPAC2 GEF exchange of Rap1B-BODIPY-GDP, fluorescence | Potency, µM (series often up to 114 µM), most hits filed as inhibitors | hit rate 0.18% among 360,000 | AID 720708, 2013; further: nearly all actives have a fitted effect of over 45% in size
# EPAC1 antagonist: qHTS for Antagonist of cAMP-regulated guanine nucleotide exchange factor 3 (EPAC1): primary screen. EPAC1 GEF assay, Rap1b-BODIPY-GDP exchange fluorescence. Potency, µM (highest dose often 115 µM), most hits filed as inhibitors. AID 720709, 2013. hit rate 0.14% among 360,000. Rap guanine nucleotide exchange factor 3 (Homo sapiens), O95398; further: nearly all actives have a fitted effect of over 50% in size
# USP1 inh: Inhibitors of USP1/UAF1: Primary Screen | recombinant USP1/UAF1, Ub-Rhodamine cleavage fluorescence | Potency, µM (doses to about 57.1 µM), actives largely listed as inhibitors | hit rate 0.23% among 390,000 | AID 743255, 2014; further: nearly all actives have a fitted effect of over 60% in size
#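 USP1/UAF1 complex (1 nM) preincubated 15 min at room temperature with compound, then Ub-Rho substrate (150 nM final) added. Kinetic fluorescence at 480/540 nm over 6 reads at 60 s intervals; 50 mM HEPES pH 7.8, 0.5 mM EDTA, 0.1 mg/ml BSA, 1 mM TCEP, 0.01% Tween-20.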
# A number is an active result; i = inactive; ? = inconclusive; nt = no result shown. Compounds with a hit are over-represented: about 1.3% of the library has one in this group of screens. The call rests on the fitted dose curve; in most records, active means well fitted curve in the direction sought with a large enough effect; inconclusive means small, poorly fitted or top-dose-only effect, or another doubt; inactive means no such curve, though single readings can be large; an effect the other way counts as inactive or inconclusive.
SMILES,EPAC1 ag,EPAC2 ag,12-LOX inh,EPAC2 antag,EPAC1 antagonist,USP1 inh
O=c1c(C(c2c(O)nc3n(c2=O)CCS3)c2cccc3ccccc23)c(O)nc2n1CCS2,i,i,32µM,i,i,i
COc1ccccc1N1CCN(c2ccc3c(c2)S(=O)(=O)c2cccc(C(=O)NCC4CC4)c2C3=O)CC1,i,i,?,?,22µM,i
S=C(NCCc1ccncc1)Nc1ccccc1,i,i,i,i,i,i
C[n+]1ccc(/C=C/c2c[nH]c3ccc(F)cc23)cc1,i,?,i,i,i,28.2µM
Cc1ncc(-c2ccc(S(=O)(=O)Nc3ccccc3C)cc2)o1,nt,nt,i,nt,nt,nt
O=C(NC1CCSc2c(F)cccc21)c1cc2c(s1)CCCC2 (centres undefined),nt,nt,i,nt,nt,nt
O=c1cc(N2CCOCC2)oc2c(-c3ccccc3F)nccc12,nt,nt,i,nt,nt,nt
CC(C)c1ccc(CNc2nc(NCC3CC3)nc3ccsc23)cc1,i,i,50µM,i,i,nt
Cc1cccc(/C=N/Nc2ccc(Cl)c(Cl)c2)c1,nt,nt,5.62µM,nt,nt,nt
CCCCc1cc(=O)oc2c(CN(C)C)c(O)ccc12,i,i,i,i,i,i
COc1cc(NS(=O)(=O)c2cccc(Cl)c2C)cc2sc(NC(=O)c3ccccc3)nc12,nt,nt,i,nt,nt,nt
O=S(=O)(NCc1ccc(N2CCCC2)nc1)c1ccc2c(c1)CCCC2,nt,nt,i,nt,nt,nt
CC(=O)Nc1cccc(/C(C)=N/Nc2ccc(S(=O)(=O)Nc3ccccc3C(=O)O)cc2[N+](=O)[O-])c1,i,i,?,?,50.1µM,?
CC1CCN(c2ccc3c(c2)S(=O)(=O)c2cccc(C(=O)NC4CCCCC4)c2C3=O)CC1,28µM,50µM,?,i,i,?
COC(=O)c1ccc(Cl)cc1NC(=O)N(Cc1ccc(OC)cc1)C1CCN(C(C)=O)CC1,nt,nt,i,nt,nt,i
O=C(/C=C/c1ccc(-c2ccccc2Br)o1)c1ccccc1,nt,nt,i,nt,nt,nt
O=C1NN(c2ccccc2)C(=O)/C1=C/c1ccc(Sc2cccc3ccccc23)o1,i,i,?,i,56µM,?
CN(c1ccccc1)c1ccc(/C=C(\CCC(=O)O)c2nc3ccccc3s2)cc1[N+](=O)[O-],i,i,?,79µM,?,i
CC(=O)NC(c1ccc(Cl)cc1Cl)c1ccc2cccnc2c1O (centres undefined),i,i,?,20µM,?,i
COc1ccccc1S(=O)(=O)N(C)C[C@H]1Oc2cc(C#CCC3CCCC3)ccc2S(=O)(=O)N([C@H](C)CO)C[C@H]1C,i,i,20µM,i,i,i
O=C(Cc1ccccc1)N/N=C/c1cc(Br)cc(Br)c1O,i,i,i,i,?,i
Cc1csc(NC(=O)c2ccc3ccccc3n2)n1,i,i,14.1µM,i,i,i
COc1ccc(NC(=S)N2CCCN(Cc3cccc(Cl)c3)C2)cc1,i,i,?,i,i,i
CC(C)n1c(N2CCCCC2)nc2c1c(=O)n(C)c(=O)n2C,nt,nt,i,nt,nt,nt
Cc1ccc2oc(C(=O)N3CCCCCC3)c(C)c2c1,i,i,i,56.2µM,i,i
SMILES,EPAC1 ag,EPAC2 ag,12-LOX inh,EPAC2 antag,EPAC1 antagonist,USP1 inh
CC(Nc1ccc(N2CCOCC2)cc1)c1nc2scc(-c3cccs3)c2c(=O)[nH]1 (centres undefined),nt,nt,35µM,nt,nt,nt
CCN1CCN(C(CC(C)C)c2nnnn2CS(=O)(=O)c2ccc(C)cc2)CC1 (centres undefined),i,i,7.1µM,i,i,i
COc1ccc(CCN(C)C/C=C/c2ccccc2[N+](=O)[O-])cc1OC,i,i,0.891µM,i,i,i
N#CC(C#N)=Cc1cc2ccccc2nc1N1CCOCC1,i,i,i,i,i,?
N#C/C(=C\c1ccc(-c2ccc(C(=O)O)cc2)o1)c1nc2ccccc2[nH]1,i,?,?,i,i,28µM
O=Cc1c[nH]c2cc(F)ccc12,nt,nt,i,nt,nt,nt
FC(F)(F)C(Oc1nc(N2CCCCC2)nc(N2CCOCC2)n1)C(F)(F)F,nt,nt,i,nt,nt,nt
COc1ccccc1C(=O)NNC(=S)NC(=O)c1cc(OC)c(OC)c(OC)c1,i,i,40µM,i,i,i
O=C(N/N=C\c1c(O)ccc2ccccc12)c1ccc(S(=O)(=O)N2CCCCC2)cc1,i,100µM,i,i,i,?
CCCC[n+]1c2ccccc2cc2ccccc21,i,i,8.91µM,i,i,i
COc1ccc(C[C@H](NC(=O)C2=C[C@@H](NS(=O)(=O)c3cccc(C(F)(F)F)c3)[C@@H](O)[C@H](O)C2)C(N)=O)cc1,nt,nt,i,nt,nt,nt
CCCCNC(=O)c1cccc(NC(=O)c2ccncc2)c1,nt,nt,i,nt,nt,nt
Cc1cccc(N2CCN(C(=O)c3ccc4nccnc4c3)CC2C)c1 (centres undefined),i,i,i,i,i,i
